{"source": "PubChem BioAssay (Tox21)", "note": "Active and inactive are the calls of the source. The call rests on the fitted dose curve; in most records, active means well fitted activation curve with a large enough effect in the repeat runs; inconclusive means weak or mixed curves; inactive means flat fitted curve, though single readings scatter. On the % scale 0 is the no-effect control and ±100 the full control effect."}
{"experiment": "A CellTox Green Cytotoxicity Assay to monitor cytotoxicity in HEK293 cells - 0 hour (AID 1224869); further: nearly all actives have a fitted effect of over 50% in size", "conditions": "CellTox Green fluorescence; series mostly up to 76.8 µM; cytotoxicity: at the top concentration", "from_the_text": "National Center for Advancing Translational Sciences [NCATS]\nNIH Chemical Genomics Center [NCGC]\nU.S. Environmental Protection Agency [EPA]\nNational Institutes of Environmental Health Sciences [NIEHS]\nNational Toxicology Program [NTP]\nCell-based models are critical for drug discovery. Determining the natural cytotoxic effects resulting from test compounds is an essential research activity. A CellTox Green Cytotoxicity Assay to monitor cytotoxicity in real time of continues cell culture during 40 hours of the compound treatment was used to screen Tox21 10K library compounds in Hek293 cells. CellTox Green Cytotoxicity Assay is a nonlytic, homogeneous, biofluorescent method to measure cytotoxicity in cell culture after experimental manipulation. The assay system uses a proprietary asymmetric cyanine dye that is excluded from viable cells but preferentially stains the dead cell's DNA. […] Viable cells produce no appreciable increases in fluorescence. Therefore, the fluorescence signal produced by the binding interaction with dead cell DNA is proportional to cytotoxicity.\nThe mixture of Hek293 cell suspension and reagents were dispensed at 600cells/6 ul/well in 1536-well tissue culture treated black solid bottom plates using a Multidrop dispenser. After the assay plates were incubated at a 37 C/5% CO2 incubator for 5 hours, 23 nL of compounds dissolved in DMSO, positive and negative controls was transferred to the assay plate by a pintool work station. The plates were incubated at 37 C for 40 hours. The fluorescence intensity were measured at 0h, 8h, 16h, 24h, 32h and 40h time points using ViewLux plate reader during compound treatment."}
{"smiles": "CC(=O)C(Cl)Cl", "cytotoxicity": "-3.95% (inactive)"}
{"smiles": "CNC(=O)Oc1cccc(C(C)C)c1", "cytotoxicity": "-12% (inactive)"}
{"smiles": "Cc1cc(C)nc(Nc2ccccc2)n1", "cytotoxicity": "1.67% (inactive)"}
{"smiles": "O=C(N[C@H]1CN2CCC1CC2)c1cc2ccoc2cn1", "cytotoxicity": "-5.39% (inactive)"}
{"smiles": "CC(C=O)Cc1ccc2c(c1)OCO2", "note": "(stereo not given)", "cytotoxicity": "-8.35% (inactive)"}
{"smiles": "CCOP(=S)(OCC)Oc1cc(-c2ccccc2)on1", "cytotoxicity": "3.75% (inactive)"}
{"smiles": "C=CCC1=C(C)[C@@H](OC(=O)[C@@H]2[C@@H](C=C(C)C)C2(C)C)CC1=O", "cytotoxicity": "-0.208% (inactive)"}
{"smiles": "CCCCP(CCCC)CCCC", "cytotoxicity": "-5.77% (inactive)"}
{"smiles": "CC(C)NCC(O)c1ccc(N)c(C#N)c1", "note": "(stereo not given)", "cytotoxicity": "1.17% [at 35.3 µM] (inactive)"}
{"smiles": "CCCSP(=O)(OCC)Oc1ccc(Br)cc1Cl", "note": "(stereo not given)", "cytotoxicity": "1.37% [at 35.3 µM] (inactive)"}
{"smiles": "N#CC(CCc1ccc(Cl)cc1)(Cn1cncn1)c1ccccc1", "note": "(stereo not given)", "cytotoxicity": "-1.97% (inactive)"}
{"smiles": "O=c1oc2ccccc2c(O)c1C1CCCc2ccccc21", "note": "(stereo not given)", "cytotoxicity": "-14.2% (inactive)"}
{"smiles": "CC(CC(C#N)(c1ccccc1)c1ccccc1)N(C)C", "note": "(stereo not given)", "cytotoxicity": "1.98% (inactive)"}
{"smiles": "c1cc2c(c(N3CCNCC3)c1)OCCO2", "cytotoxicity": "-11.7% [at 35.3 µM] (inactive)"}
{"smiles": "COc1cc(OC)nc(Oc2cccc(Oc3nc(OC)cc(OC)n3)c2C(=O)O)n1", "cytotoxicity": "-5.38% (inactive)"}
{"smiles": "NC(=O)c1cc([N+](=O)[O-])cc([N+](=O)[O-])c1", "cytotoxicity": "5.06% [at 35.3 µM] (inactive)"}
{"smiles": "COc1ncc(F)c2nc(S(=O)(=O)Nc3c(F)cccc3F)nn12", "cytotoxicity": "9.25% [at 35.3 µM] (inactive)"}
{"smiles": "O=[N+]([O-])c1cccc2cccnc12", "cytotoxicity": "5.09% (inactive)"}
{"smiles": "CC1=NNC(=O)N(/N=C/c2cccnc2)C1", "cytotoxicity": "0.192% (inactive)"}
{"smiles": "CCCCc1c(C)nc(NCC)[nH]c1=O", "cytotoxicity": "-0.875% (inactive)"}
{"smiles": "CCN(CC)c1nc(C)cc(OP(=S)(OC)OC)n1", "cytotoxicity": "-1.44% (inactive)"}
{"smiles": "O=C(O)c1ccc2[nH]cc(CCCCN3CC=C(c4ccccc4)CC3)c2c1", "cytotoxicity": "0.842% [at 35.3 µM] (inactive)"}
{"smiles": "C=C(C)[C@@H]1CC=C(C=O)CC1", "cytotoxicity": "-3.28% (inactive)"}
{"smiles": "ClC(Cl)(Cl)C(Cl)(Cl)Cl", "cytotoxicity": "0.0948% (inactive)"}
{"smiles": "CCC(C)(C)c1cc(-n2nc3ccccc3n2)c(O)c(C(C)(C)CC)c1", "cytotoxicity": "-0.345% (inactive)"}
{"smiles": "O=NN1CCN(N=O)CC1", "cytotoxicity": "0.59% (inactive)"}
{"smiles": "CCCCCCBr", "cytotoxicity": "-1.23% (inactive)"}
{"smiles": "CCOC(=O)C(c1c(O)c2ccccc2oc1=O)c1c(O)c2ccccc2oc1=O", "cytotoxicity": "0.729% [at 35.3 µM] (inactive)"}
{"smiles": "C[N+](C)=CCl", "cytotoxicity": "0.703% (inactive)"}
{"smiles": "CCC1(c2ccccc2)C(=O)NC(=O)NC1=O", "cytotoxicity": "1.83% (inactive)"}
{"smiles": "COC(=O)c1ccccc1S(=O)(=O)NC(=O)N(C)c1nc(C)nc(OC)n1", "cytotoxicity": "0.93% (inactive)"}
{"smiles": "O=C(Oc1ccc(Br)cc1)N1CCN2CCC1CC2", "cytotoxicity": "-7.6% (inactive)"}
{"smiles": "C#C[C@]1(O)C=C[C@H]2[C@@H]3CCC4=CC(=O)CC[C@@H]4[C@H]3CC[C@@]21CC", "cytotoxicity": "0.901% [at 35.3 µM] (inactive)"}
{"smiles": "Cc1ncc2n1-c1ccc(Cl)cc1C(c1ccccc1F)=NC2", "cytotoxicity": "-0.0698% [at 35.3 µM] (inactive)"}
{"smiles": "Clc1ccccc1N1CCNCC1", "cytotoxicity": "-15% [at 35.3 µM] (inactive)"}
{"smiles": "O=P(O)(Oc1ccccc1)Oc1ccccc1", "cytotoxicity": "-4.91% (inactive)"}
{"smiles": "O=C(Nc1ccccc1)N(Cc1ccc(Cl)cc1)C1CCCC1", "cytotoxicity": "-6.05% (inactive)"}
{"smiles": "CC(C)COP(=O)(OCC(C)C)OCC(C)C", "cytotoxicity": "-14.2% (inactive)"}
{"smiles": "CC1=C(C(=O)Nc2ccccc2)S(=O)(=O)CCO1", "cytotoxicity": "-4.18% (inactive)"}
{"smiles": "COc1cc(C[C@@H](C)N)c(OC)cc1C", "cytotoxicity": "10.3% (inactive)"}
